Screening results as filed in PubChem.
CYP2C9 act – increases human cytochrome P450 2C9 activity | P11712 | recombinant CYP2C9, luciferin-H conversion, luminescence; hits give high values; factor 1 = untreated enzyme, 0 = blocked | activation factor at 5 µM | actives 1.4% (n = 96,000) | AID 1024;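 active = activation factor of 2 or more for CYP2C9 at a 5 µM dose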;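 also: 0 = sulfaphenazole-blocked wells and 1 = vehicle-only wells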
Target sequence (P11712 whole entry, looked up): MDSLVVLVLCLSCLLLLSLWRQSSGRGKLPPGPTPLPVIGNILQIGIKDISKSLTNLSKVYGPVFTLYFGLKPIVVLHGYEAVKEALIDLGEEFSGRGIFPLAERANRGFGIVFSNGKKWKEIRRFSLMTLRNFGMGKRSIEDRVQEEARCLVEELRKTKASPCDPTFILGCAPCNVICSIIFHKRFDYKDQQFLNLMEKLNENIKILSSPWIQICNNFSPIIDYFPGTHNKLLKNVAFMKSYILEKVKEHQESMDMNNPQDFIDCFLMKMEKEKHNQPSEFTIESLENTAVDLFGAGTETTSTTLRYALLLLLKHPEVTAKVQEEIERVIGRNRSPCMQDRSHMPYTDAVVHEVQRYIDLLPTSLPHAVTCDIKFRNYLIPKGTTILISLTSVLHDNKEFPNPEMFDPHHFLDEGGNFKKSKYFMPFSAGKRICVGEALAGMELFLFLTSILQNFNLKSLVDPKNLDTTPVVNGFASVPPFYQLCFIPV
CYP2C9 inh – inhibitors of human CYP2C9. CYP2C9 Supersomes, luciferin-H conversion, luminescence. inhibition, % at 5 µM. actives 20% (n = 96,000);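 active = blocking of liver enzyme CYP2C9 beyond about 50% at 5 µM, limit read from the data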
CYP2C19 act – cytochrome P450 2C19 (human) activation | recombinant CYP2C19, luciferin-H EGE luminescence; hits give high values; 0 = fully inhibited enzyme, 1 = untreated enzyme | P33261 | 96,000 tested, under 10 active | activation factor at 5 µM;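 active = activation factor of at least 2 at 5 µM in the primary screen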;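 also: 0 = wells with 2.5 mM tranylcypromine and 1 = vehicle-only wells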
Cav3 T inh – blocks human Cav3.2 T-type calcium channel; Cav3.2-expressing cells, Fluo-4 calcium fluorescence FDSS; hits give low values; AID 449739; B-score at 10 µM; actives 4% (n = 100,000);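 active = single-dose well whose peak fluorescence ratio is a statistical outlier from its plate by either plate-standardised score or position-corrected B-score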
CYP2C19 inhib – inhibitors of human CYP2C19. P33261. CYP2C19 Supersomes, luciferin-H EGE luminescence, 30 min. inhibition, % at 5 µM. actives 21% (n = 96,000). AID 778;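 active = CYP2C19 inhibition above a set limit at 5 µM in the primary screen, cut at about 50% in these data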;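 also: plate controls were negative control wells for no effect and 2.5 mM tranylcypromine positive control for full effect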
* hit, by the source's call; . = no result shown. Shown are actives, neighbours in structure and some others; about 27% of the full set was active somewhere.

SMILES	CYP2C9 act	CYP2C9 inh	CYP2C19 act	Cav3 T inh	CYP2C19 inhib
CN=C1SC(CC(=O)Nc2sc(C)c(C)c2C(=O)OC)C(=O)N1C (configuration not stated)	0.4	57.6*	0.5	-2.39	48.0
CCOc1ccc(C2C(C#N)=C(C)NC3=C2C(=O)c2ccccc23)cc1 (configuration not stated)	0	97.2*	0	-3.17	98.8*
CCn1c(CSc2nc3ccccc3s2)nnc1SCC(=O)c1ccc(O)c(O)c1	0.9	14.1	0.6	-1.16	36.9
O=c1c2ccsc2ncn1Cc1ccccc1F	1	3.8	0.6	0.0395	42.0
COC(=O)Cc1c(C)c2ccc(OC(=O)c3ccccc3)cc2oc1=O	1.1	-9.2	1	-2.08	0.1
COc1cc(C(=O)NCCC(C)C)c([N+](=O)[O-])cc1OC	1.1	-14.4	1	0.637	-0.3
CC1(c2nnc(Cc3ccccc3)o2)CC(c2cccnc2)=NO1 (configuration not stated)	.	.	.	0.575	.
Cn1c2ccc(CC(=O)O)cc2c2cc(CC(=O)O)ccc21	1.1	-5.8	1.1	0.35	-10.1
COc1ccc(C2C(C(=O)c3sc(C)nc3C)=C(O)C(=O)N2CCN(C)C)cc1 (configuration not stated)	1.1	-7.5	1.1	0.939	-5.5
Cc1ccc(-c2nnc(SCC(=O)Nc3ccc4c(c3)oc3ccccc34)n2C)c(Cl)c1	0.4	59.0*	0.8	-0.971	23.7
Cc1ccc(C(=O)O/N=C2\CCSc3ccc(C)cc32)cc1	0.6	41.9	0.9	-1.55	14.3
CCn1cnc2cc(NCc3ccc(OC)cc3)ccc21	0.9	7.1	0.3	0.776	73.2*
COc1ccc(NC(=O)C(CCSC)N2C(=O)c3ccccc3C2=O)cc1 (configuration not stated)	1.2	-17.7	1.4	0.00781	-37.5
Cn1c(C(=O)NCc2ccc3c(c2)OCO3)cc2sccc21	0.3	74.9*	0.2	-2.34	79.5*
Cc1ccc(NC2=C(Cl)C(=O)OC2NC(=O)c2ccccc2)cc1 (configuration not stated)	.	.	.	0.00159	.
Cc1ccccc1-n1nc2c(c1NC(=O)c1c(-c3ccccc3Cl)noc1C)CSC2	0.5	50.0*	0.7	-5.93*	34.1
COc1cccc(OCC(O)CN2CCC(Cc3ccccc3)CC2)c1 (configuration not stated)	1	-1.1	1	-4.22*	-4.3
Cc1ccc(S(=O)(=O)N2CCC(O)(c3cccnc3)CC2)cc1	2.1*	-114.5	0.5	-2.51	53.8*
N#CCc1ccc(NS(=O)(=O)c2cccs2)cc1	0.3	72.4*	0.1	-0.575	85.9*
O=C(Nc1nc(-c2cccs2)cs1)c1ccc(S(=O)(=O)N2CCCC2)cc1	0.4	57.1*	0.6	-2.61	42.8
Cc1onc(-c2ccccc2Cl)c1C(=O)Nc1ccc(N2CCOCC2)cc1	1	0.4	0.8	-0.3	19.9
CCOc1ccccc1CNc1ccc(N2CCOCC2)c(C(=O)O)c1	1	0.7	1	2.11	-1.8
Cn1cc(S(=O)(=O)Nc2ccc(Br)cc2F)c(=O)n(C)c1=O	0.4	63.4*	0.6	0.0659	42.5
COc1ccc(CNc2ccccc2)cc1Br	.	.	.	-1.26	.
Fc1cccc(Cl)c1CSc1nnnn1-c1ccc2c(c1)OCO2	0.6	38.3	0.1	-1.59	92.0*
SMILES	CYP2C9 act	CYP2C9 inh	CYP2C19 act	Cav3 T inh	CYP2C19 inhib
CC(=O)Nc1ccc(S(=O)(=O)NC2=C(N3CCN(c4ccc(F)cc4)CC3)C(=O)c3ccccc3C2=O)cc1	0.4	60.8*	0.7	.	25.8
c1ccc(-n2c(SCC3CCCCO3)nnc2-c2cccs2)cc1 (configuration not stated)	0.8	21.0	0.9	-0.227	11.9
C#CCNC(=O)C1=C[C@H](c2ccc(C(F)(F)F)cc2)[C@@H](CCCO)[C@H](OCC)O1	.	.	.	-1.32	.
Cc1ccc(S(=O)(=O)c2c(C)nn(C(C)(C)C)c2OC(=O)c2ccco2)cc1	0.1	86.4*	0	.	98.8*
Cc1ccc(CNC(=O)CSc2nc3n[nH]c(C)c3c(=N)n2-c2cccc(C)c2)cc1	0.5	53.9*	0.3	-2.87	65.7*
CCC(=O)NC(=S)Nc1cccc(C(C)=O)c1	0.9	14.9	0.9	0.249	9.9
Cc1ccc(/C=N/NC(=O)CSCc2ccc(Cl)cc2)cc1	0.7	27.9	0.7	-1.37	25.2
O=C(Nc1ccccc1)N1CCc2ccccc2C1	.	.	.	-0.0343	.
O=C1OC(NC(=O)c2ccccc2)C(n2cc(CO)nn2)=C1Cl (configuration not stated)	0.3	66.3*	0.9	0.211	13.0
O=C(CCC(=O)Nc1ccccc1)NNC(=O)c1cccs1	1	-2.3	1	0.601	-2.6
